Source: PubChem (The Scripps Research Institute Molecular Screening Center)
PAFAH1B3 inh = PAFAH1B3 (human) inhibition. recombinant PAFAH1B3, FP-rhodamine probe, fluorescence polarization. inhibition, % at 3.39 µM. AID 492972. hit rate 0.28% among 340,000. Q15102;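 active means inhibition above the screen-wide average of all tested compounds plus 3 SD, cut at about 25% in these data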
Target sequence (Q15102 whole entry, looked up): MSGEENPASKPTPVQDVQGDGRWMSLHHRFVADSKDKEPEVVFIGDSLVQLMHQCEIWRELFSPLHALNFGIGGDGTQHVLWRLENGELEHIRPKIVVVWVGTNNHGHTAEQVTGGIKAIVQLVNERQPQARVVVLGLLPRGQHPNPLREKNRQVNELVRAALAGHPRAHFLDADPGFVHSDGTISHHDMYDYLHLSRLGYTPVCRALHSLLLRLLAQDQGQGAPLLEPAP
PP5 primary = PP5 (human) phosphatase inhibition | P53041 | purified PP5c, OMFP substrate fluorescence | inhibition, % at 6.7 µM | hit rate 0.18% among 320,000 | AID 1987;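 active means inhibition above the campaign's mean inhibition across all tested compounds plus 3 SD, cut at about 9.5% in these data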
PAFAH1B2 inh = PAFAH1B2 (human) inhibition. P68402. AID 492953. inhibition, % at 3.39 µM. recombinant PAFAH1B2, FP-rhodamine activity probe, fluorescence polarization. hit rate 1.2% among 340,000;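 active means inhibition above the mean of all tested compounds plus 3 SD, cut at about 24% in these data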
Target sequence (P68402 whole entry, looked up): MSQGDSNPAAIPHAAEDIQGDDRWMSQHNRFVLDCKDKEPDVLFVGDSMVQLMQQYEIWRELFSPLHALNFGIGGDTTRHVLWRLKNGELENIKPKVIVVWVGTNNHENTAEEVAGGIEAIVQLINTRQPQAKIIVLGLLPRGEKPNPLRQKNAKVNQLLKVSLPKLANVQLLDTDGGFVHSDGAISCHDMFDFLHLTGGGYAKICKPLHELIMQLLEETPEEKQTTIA
pPAFAH FP inh = inhibitors of human plasma PAF acetylhydrolase (pPAFAH). recombinant pPAFAH, FP-rhodamine probe fluorescence polarization. Q13093. inhibition, % at 3.39 µM. hit rate 1.5% among 330,000;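 active means inhibition above the mean inhibition across the screen plus 3 SD, cut at about 25% in these data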;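 further: inhibitors block binding of the rhodamine activity-based probe so polarization drops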
PAFAH2 FP inh = PAFAH2 (human) inhibition | Q99487 | recombinant PAFAH2, FP-rhodamine activity probe, fluorescence polarization | inhibition, % at 3.39 µM | hit rate 0.99% among 340,000 | AID 492956;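 active means inhibition above the mean over all tested compounds plus 3 SD, cut at about 30% in these data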;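 further: inhibitors block probe labeling of enzyme so polarization drops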
PP1 inh = PP1-alpha (human) inhibition in PP5 counter-screen | hit rate 0.9% among 320,000 | purified PP1alpha, OMFP fluorescence | inhibition, % at 6.7 µM;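 active means inhibition above the mean inhibition of all tested compounds plus 3 SD, computed separately for each screening campaign, cut at about 15% in these data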
Of the large screens only hits and unclear results are named; the others gave an inactive call. Rows were chosen to be rich in hits. Some 3.4% of all compounds tested hit in one or more screens of this group.

O=C(c1cc2c(s1)CCCCCC2)N1CCC2(CC1)OCCO2	pPAFAH FP inh 33
CC(C)CN(CC(C)C)c1ccc(C=C2C(=O)NC(=S)NC2=O)cc1[N+](=O)[O-]	PAFAH1B2 inh 34, PAFAH2 FP inh 38
COC(=O)C1=C(c2cccc(OCc3ccccc3)c2)C[C@@H]2CC[C@H]1N2C(=O)NCc1ccc(OC)c(OC)c1	PAFAH1B2 inh 26
Cc1ccc(N2C(=O)NC(=O)/C(=C\c3ccoc3)C2=O)cc1	none
NP(=O)(Oc1ccccc1)Oc1ccccc1	none (no result: PP5 primary, pPAFAH FP inh, PP1 inh)
O=C1NC(=S)N(c2ccc(F)cc2)C(=O)/C1=C\c1ccoc1	PAFAH2 FP inh 50 (no result: PP5 primary, pPAFAH FP inh, PP1 inh)
CC1CCN(C(CC(=O)c2ccccc2)C(=O)c2ccccc2)CC1 (stereo unspecified)	none (no result: PP5 primary, pPAFAH FP inh, PP1 inh)
CC12C=CC(=O)C=C1CCC1C2C(O)CC2(C)C1CCC2(C)O (stereo unspecified)	none (no result: PP5 primary, pPAFAH FP inh, PP1 inh)
C[C@]12CC[C@@H](O)CC1=CCC1C2CC[C@@]2(C)C1C[C@@H](F)[C@H]2O (stereo partly specified)	none (no result: PP5 primary, pPAFAH FP inh, PP1 inh)
Cc1ccc(/C=C2\C(=O)NC(=S)N(c3cccc(F)c3)C2=O)o1	pPAFAH FP inh 29
Cc1cccc(N2C(=O)NC(=O)/C(=C/c3ccc([N+](=O)[O-])o3)C2=O)c1	pPAFAH FP inh 26 (no result: PAFAH1B3 inh, PAFAH1B2 inh, PAFAH2 FP inh)
BrCC(Br)C1CCC(Br)C(Br)C1 (stereo unspecified)	PAFAH1B2 inh 51
O=C1NC(=O)C(=Cc2ccc(-c3ccc(F)cc3O)o2)C(=O)N1	PAFAH1B2 inh 32
c1ccc(C(c2ccccc2)c2ccncc2)cc1	none (no result: PP5 primary, pPAFAH FP inh, PP1 inh)
O=C(Nc1ccccc1)N1Cc2ccccc2-n2nncc2C1	none (no result: PP5 primary, pPAFAH FP inh, PP1 inh)
N#CC(Br)Br	none
CC(=O)NC(Cc1ccc(N(CCCl)CCCl)cc1)C(=O)NC(C(=O)O)C(C)C (stereo unspecified)	PAFAH1B2 inh 25
COC(=O)C1=C(c2ccc(F)cc2OCc2ccccc2)C[C@@H]2CC[C@H]1N2C(=O)NCc1ccc(F)cc1	none
Oc1ccc(O)c2c1C1(Cl)C(Cl)=C(Cl)C2(Cl)C1(Cl)Cl	none (no result: PP5 primary, pPAFAH FP inh, PP1 inh)
Clc1ccc(CO/N=C(\Cn2ccnc2)c2ccc(Cl)cc2Cl)c(Cl)c1	PP1 inh 33 (no result: PAFAH1B3 inh, PAFAH1B2 inh, PAFAH2 FP inh)
NNCc1ccccc1	none (no result: PP5 primary, pPAFAH FP inh, PP1 inh)
CC(=O)c1ccc2c(c1)C1C(Cl)C(Sc3ccccc3[N+](=O)[O-])CC1C(c1ccccc1)N2 (stereo unspecified)	none
CC(CC(C#N)(c1ccccc1)c1ccccc1)N1CCOCC1 (stereo unspecified)	none (no result: PP5 primary, pPAFAH FP inh, PP1 inh)
Cn1cc(C(=O)OCC(=O)Nc2ccccc2)c2ccccc21	pPAFAH FP inh 29, PAFAH2 FP inh 85
Nc1c(C(=O)NCC2CCCO2)c2nc3ccccc3nc2n1Cc1ccco1 (stereo unspecified)	pPAFAH FP inh 25
CN1C(=O)C(=Cc2ccc(Sc3ccccc3)o2)C(=O)N(C)C1=O	none
COc1ccc(-c2nc3ccccc3c(=O)n2-c2ccc(OC)cc2)cc1	none
CCn1nc(-c2ccccc2)nc2c(=O)n(C)c(=O)nc1-2	PAFAH1B3 inh 70, PAFAH1B2 inh 39, PAFAH2 FP inh 58, PP1 inh 39
Cc1cccc(N2C(=O)NC(=O)/C(=C\c3cccn3-c3ccc(Cl)cc3)C2=O)c1	PAFAH1B2 inh 74, PAFAH2 FP inh 54
O=C(NP(=O)(N1CC1)N1CC1)c1cc(I)ccc1I	none (no result: PP5 primary, pPAFAH FP inh, PP1 inh)
CCOC(=O)C1(c2ccccc2)CCN(CCC(=O)Nc2cccc(Br)c2)CC1	none (no result: PP5 primary, pPAFAH FP inh, PP1 inh)
CC1=CC(C)CC(C)OC(=O)CC(c2ccc(O)cc2)NC(=O)C(Cc2c(Br)[nH]c3ccccc23)N(C)C(=O)C(C)NC(=O)C(C)C1 (stereo unspecified)	none (no result: PP5 primary, pPAFAH FP inh, PP1 inh)
O=C(O)CCC(=O)NCCC1=c2ccccc2=N/C1=C\c1c(O)n(Cc2ccc(F)cc2)c(=S)[nH]c1=O	PAFAH1B2 inh 41, PAFAH2 FP inh 38
CC(=O)C1(c2ccccc2)CCNCC1	none
CC(=O)c1ccc2c(c1)C1C(Cl)C(Sc3ccccc3[N+](=O)[O-])CC1C(c1ccccc1[N+](=O)[O-])N2 (stereo unspecified)	PP1 inh 16
O=C(O)C1(c2ccc(Cl)cc2)CCC1	PAFAH1B2 inh 46
NC1CCc2cc(O)c(O)cc2C1 (stereo unspecified)	none
O=C(c1cc2cc(F)ccc2[nH]1)N1CCC2(CC1)OCCO2	PP1 inh 17
COC(=O)C1=C(c2ccc(F)cc2F)C[C@@H]2CC[C@H]1N2C(=O)NCCOc1ccc(OC)cc1	none
CN1/C(=C\C=C\C2=[N+](C)c3ccc4ccccc4c3C2(C)C)C(C)(C)c2ccccc21	PP5 primary 12, PP1 inh 36 (no result: PAFAH1B3 inh, PAFAH1B2 inh, PAFAH2 FP inh)
O=C(c1cc2cc(Cl)ccc2[nH]1)N1CCC2(CC1)OCCO2	none
COC(=O)C1=C(c2ccccc2OCc2ccccc2)C[C@@H]2CC[C@H]1N2C(=O)NCc1ccc(C(C)(C)C)cc1	PP1 inh 17
O=C1C(=O)c2ccccc2-c2ccccc21	PAFAH1B3 inh 71, PAFAH1B2 inh 43, PAFAH2 FP inh 58, PP1 inh 40
CCCC/C(C)=C/[C@@H](NP(=O)(c1ccccc1)c1ccccc1)c1ccccc1	PP1 inh 16
Cc1cc(C)cc(N2C(=O)NC(=O)/C(=C/c3cccn3-c3ccc(Cl)cc3)C2=O)c1	PAFAH1B2 inh 48, PAFAH2 FP inh 42
CCCN1CCc2cccc3c2[C@H]1Cc1ccc(O)c(O)c1-3	pPAFAH FP inh 34
N=c1sccn1Cc1ccc(Cl)cc1Cl	none
COC(=O)C1=C(c2ccc(F)cc2OCc2ccccc2)C[C@@H]2CC[C@H]1N2C(=O)NC1Cc2ccccc2C1	PP1 inh 17
CCCCC(=O)N/N=C/c1c(O)n(Cc2ccc(F)cc2)c(=O)[nH]c1=O	none
COC[C@H]1OC(=O)c2coc3c2[C@@]1(C)C1=C(C3=O)[C@@H]2CCC(=O)[C@@]2(C)C[C@H]1OC(C)=O	none (no result: PP5 primary, pPAFAH FP inh, PP1 inh)
O=P(O)(Oc1ccccc1)OC(c1ccccc1)C(F)(F)F (stereo unspecified)	PAFAH1B2 inh 52, PAFAH2 FP inh 67
CC(CC(C)(C)N1CC1)=NNC(=O)Nc1cccc2ccccc12	none (no result: PP5 primary, pPAFAH FP inh, PP1 inh)
O=C1NC(=O)C(=Cc2ccc(Sc3ccccc3)o2)C(=O)N1	PAFAH1B2 inh 29, PAFAH2 FP inh 33
Cc1nc2c(=O)n(C)c(=O)nc-2n(C)n1	PAFAH1B3 inh 66, PP5 primary 11, PAFAH1B2 inh 28, PAFAH2 FP inh 54, PP1 inh 44
NP(=O)(OCCCc1ccccc1)Oc1ccccc1 (stereo unspecified)	PAFAH1B2 inh 62
O=P(NC(c1ccccc1)c1ccccc1)(Oc1ccccc1)Oc1ccccc1	none
CCCNC(=O)c1c(N)n(Cc2ccco2)c2nc3ccccc3nc12	none (no result: PAFAH1B3 inh, PAFAH1B2 inh, PAFAH2 FP inh)
COc1ccc2c(c1O)-c1c(OC)c(OC)cc3c1[C@H](C2)N(C)CC3	none
COC(=O)C1=C(c2ccc(C(C)=O)cc2)C[C@@H]2CC[C@H]1N2C(=O)NCc1ccc(F)cc1	PAFAH1B2 inh 34
